# Key:
# Assay in all cases: DAPPL (digital affinity profiling via proximity ligation, sequencing); 10 mM Tris-HCl pH 7.5, 50 mM NaCl, 1 mM DTT, 4% glycerol, room temperature, 30 min; GST-TFs on glutathione beads, 16-mer random dsDNA library, 0.1% formaldehyde crosslink after washing; high values mean tight binding
# SPI1 = SPI1 (Homo sapiens, UniProt P17947 1-270); conditions: protein: recombinant; tags: N-terminal GST; dsDNA, one strand shown
# Summary of the method: (§1)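 Pools were built from human transcription factors expressed in yeast as GST fusions, captured on glutathione beads and DNA-barcoded, along with a tag-only sample. Incubation with 200 nmole of a 16-mer random double-stranded DNA library lasted 30 min at room temperature in Tris/NaCl/DTT/glycerol buffer, and was followed by washing, 0.1% formaldehyde crosslinking, proximity ligation, PCR amplification and Illumina NextSeq500 sequencing. Binding signal is the quotient of each hexamer's read frequency for a factor and its frequency for the tag-only sample.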
# HSF1 = HSF1 (Homo sapiens, UniProt Q00613 1-529); conditions: protein: recombinant; tags: N-terminal GST; chain copies: 3; dsDNA, one strand shown
# Sequence of HSF1 (Q00613 whole entry): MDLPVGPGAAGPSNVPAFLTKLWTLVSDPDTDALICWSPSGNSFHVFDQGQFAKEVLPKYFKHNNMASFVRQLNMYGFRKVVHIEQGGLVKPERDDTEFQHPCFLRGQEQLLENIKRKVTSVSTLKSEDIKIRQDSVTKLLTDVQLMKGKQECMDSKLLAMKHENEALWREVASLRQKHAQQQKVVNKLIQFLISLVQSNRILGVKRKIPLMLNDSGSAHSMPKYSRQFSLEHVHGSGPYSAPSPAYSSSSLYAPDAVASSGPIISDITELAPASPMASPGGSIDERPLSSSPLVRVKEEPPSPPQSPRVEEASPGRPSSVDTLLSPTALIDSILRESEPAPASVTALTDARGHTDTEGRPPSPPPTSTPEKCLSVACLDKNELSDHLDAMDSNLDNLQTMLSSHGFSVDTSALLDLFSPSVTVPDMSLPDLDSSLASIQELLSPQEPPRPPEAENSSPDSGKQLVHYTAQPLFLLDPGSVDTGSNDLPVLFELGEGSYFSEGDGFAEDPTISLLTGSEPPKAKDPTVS
# Summary of the method: as §1
# SPIC = molecular target: T1, SPIC (Homo sapiens, UniProt Q8N5J4 1-248); conditions: protein: recombinant; tags: N-terminal GST; dsDNA, one strand shown
# T1 sequence: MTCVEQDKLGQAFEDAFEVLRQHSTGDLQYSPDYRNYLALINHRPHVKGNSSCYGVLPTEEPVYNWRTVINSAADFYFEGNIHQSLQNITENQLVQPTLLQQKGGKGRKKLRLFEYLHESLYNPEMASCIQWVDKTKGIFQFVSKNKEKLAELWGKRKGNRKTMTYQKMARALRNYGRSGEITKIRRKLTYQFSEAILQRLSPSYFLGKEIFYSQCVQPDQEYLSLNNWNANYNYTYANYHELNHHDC
# Summary of the method: as §1
# CRX = CRX (Homo sapiens, UniProt O43186 1-299); conditions: protein: recombinant; tags: N-terminal GST; dsDNA, one strand shown
# Sequence of CRX (O43186 whole entry): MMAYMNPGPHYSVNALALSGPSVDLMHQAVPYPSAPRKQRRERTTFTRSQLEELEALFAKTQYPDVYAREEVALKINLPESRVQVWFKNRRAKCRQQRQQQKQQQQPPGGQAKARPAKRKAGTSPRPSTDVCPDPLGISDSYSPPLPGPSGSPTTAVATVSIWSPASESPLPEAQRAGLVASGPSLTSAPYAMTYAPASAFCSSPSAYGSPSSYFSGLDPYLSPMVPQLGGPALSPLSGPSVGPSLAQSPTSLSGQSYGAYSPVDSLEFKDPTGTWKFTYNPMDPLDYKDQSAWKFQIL
# Summary of the method: as §1
# ELK3 = molecular target: T2, ELK3 (Homo sapiens, UniProt P41970 1-407); conditions: protein: recombinant; tags: N-terminal GST; dsDNA, one strand shown
# T2 sequence: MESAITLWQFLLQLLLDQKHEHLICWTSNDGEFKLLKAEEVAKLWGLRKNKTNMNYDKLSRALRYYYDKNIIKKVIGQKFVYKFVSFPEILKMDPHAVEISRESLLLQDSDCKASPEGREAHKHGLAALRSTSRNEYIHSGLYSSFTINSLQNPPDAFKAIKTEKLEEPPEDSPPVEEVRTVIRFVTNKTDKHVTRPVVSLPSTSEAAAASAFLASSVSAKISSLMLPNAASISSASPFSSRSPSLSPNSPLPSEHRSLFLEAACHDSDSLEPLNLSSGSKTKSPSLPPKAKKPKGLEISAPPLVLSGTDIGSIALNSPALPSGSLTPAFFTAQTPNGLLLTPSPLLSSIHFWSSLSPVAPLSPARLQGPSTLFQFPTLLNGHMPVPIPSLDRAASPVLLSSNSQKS
# Summary of the method: as §1
# ELF5 = molecular target: T3, ELF5 (Homo sapiens, UniProt Q9UKW6-2 1-255); conditions: protein: recombinant; tags: N-terminal GST; dsDNA, one strand shown
# T3 sequence: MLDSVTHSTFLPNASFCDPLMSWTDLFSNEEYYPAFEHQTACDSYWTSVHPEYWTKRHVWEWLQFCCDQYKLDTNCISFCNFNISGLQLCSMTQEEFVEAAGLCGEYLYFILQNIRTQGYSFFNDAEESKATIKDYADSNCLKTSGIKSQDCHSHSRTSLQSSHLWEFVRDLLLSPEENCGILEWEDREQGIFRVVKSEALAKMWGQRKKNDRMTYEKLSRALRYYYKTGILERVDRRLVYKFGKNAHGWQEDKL
# Summary of the method: as §1
# FLI1 = molecular target: T4, FLI1 (Homo sapiens, UniProt Q01543 1-452); conditions: protein: recombinant; tags: N-terminal GST; dsDNA, one strand shown
# T4 sequence: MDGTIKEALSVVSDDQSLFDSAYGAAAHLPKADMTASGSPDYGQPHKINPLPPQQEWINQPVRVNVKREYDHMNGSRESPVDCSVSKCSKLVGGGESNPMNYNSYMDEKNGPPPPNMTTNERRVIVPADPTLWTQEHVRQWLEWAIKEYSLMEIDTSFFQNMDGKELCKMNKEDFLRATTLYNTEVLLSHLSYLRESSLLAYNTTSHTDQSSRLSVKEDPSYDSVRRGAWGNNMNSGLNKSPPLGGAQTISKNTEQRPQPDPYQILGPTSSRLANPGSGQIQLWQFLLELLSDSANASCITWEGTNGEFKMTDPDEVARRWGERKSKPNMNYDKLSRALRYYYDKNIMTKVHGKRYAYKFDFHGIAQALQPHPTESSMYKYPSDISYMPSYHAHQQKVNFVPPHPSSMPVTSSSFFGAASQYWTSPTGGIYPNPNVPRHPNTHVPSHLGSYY
# Summary of the method: as §1
Sequence,binding signal (SPI1),binding signal (HSF1),binding signal (SPIC),binding signal (CRX),binding signal (ELK3),binding signal (ELF5),binding signal (FLI1)
TGAAAT,"1.02 fold enrichment (6-mer frequency, TF over GST control)","1.02 fold enrichment (6-mer frequency, TF over GST control)","1.01 fold enrichment (6-mer frequency, TF over GST control)","1.03 fold enrichment (6-mer frequency, TF over GST control)",–,–,–
GAGCTT,–,"1.2 fold enrichment (6-mer frequency, TF over GST control)","1.09 fold enrichment (6-mer frequency, TF over GST control)","1.43 fold enrichment (6-mer frequency, TF over GST control)","1.02 fold enrichment (6-mer frequency, TF over GST control)",–,–
ATCAAA,"1.06 fold enrichment (6-mer frequency, TF over GST control)","1.1 fold enrichment (6-mer frequency, TF over GST control)",–,"1.31 fold enrichment (6-mer frequency, TF over GST control)","1.08 fold enrichment (6-mer frequency, TF over GST control)","1.02 fold enrichment (6-mer frequency, TF over GST control)",–
CGAAGG,–,"1.31 fold enrichment (6-mer frequency, TF over GST control)","1.08 fold enrichment (6-mer frequency, TF over GST control)",–,–,–,–
AAGATC,"1.04 fold enrichment (6-mer frequency, TF over GST control)","1.35 fold enrichment (6-mer frequency, TF over GST control)","1.19 fold enrichment (6-mer frequency, TF over GST control)","1.37 fold enrichment (6-mer frequency, TF over GST control)","1.02 fold enrichment (6-mer frequency, TF over GST control)","1 fold enrichment (6-mer frequency, TF over GST control)",–
CCCAAA,"1.15 fold enrichment (6-mer frequency, TF over GST control)","1.13 fold enrichment (6-mer frequency, TF over GST control)","1.04 fold enrichment (6-mer frequency, TF over GST control)","1.13 fold enrichment (6-mer frequency, TF over GST control)","1.1 fold enrichment (6-mer frequency, TF over GST control)","1.06 fold enrichment (6-mer frequency, TF over GST control)",–
TCAAGT,"1.06 fold enrichment (6-mer frequency, TF over GST control)","1.08 fold enrichment (6-mer frequency, TF over GST control)","1.12 fold enrichment (6-mer frequency, TF over GST control)","1.12 fold enrichment (6-mer frequency, TF over GST control)","1.13 fold enrichment (6-mer frequency, TF over GST control)",–,–
TGTAAG,"1.12 fold enrichment (6-mer frequency, TF over GST control)","1.09 fold enrichment (6-mer frequency, TF over GST control)","1.22 fold enrichment (6-mer frequency, TF over GST control)","1.32 fold enrichment (6-mer frequency, TF over GST control)","1.11 fold enrichment (6-mer frequency, TF over GST control)","1.11 fold enrichment (6-mer frequency, TF over GST control)",–
AGAAAA,"1.11 fold enrichment (6-mer frequency, TF over GST control)","2.39 fold enrichment (6-mer frequency, TF over GST control)","1.04 fold enrichment (6-mer frequency, TF over GST control)","1.27 fold enrichment (6-mer frequency, TF over GST control)","1 fold enrichment (6-mer frequency, TF over GST control)","1.02 fold enrichment (6-mer frequency, TF over GST control)",–
GGCTAA,–,"1.15 fold enrichment (6-mer frequency, TF over GST control)","1.03 fold enrichment (6-mer frequency, TF over GST control)","1.61 fold enrichment (6-mer frequency, TF over GST control)","1.02 fold enrichment (6-mer frequency, TF over GST control)",–,–
TAGTAG,–,"1.2 fold enrichment (6-mer frequency, TF over GST control)","1.02 fold enrichment (6-mer frequency, TF over GST control)","1.25 fold enrichment (6-mer frequency, TF over GST control)",–,–,–
ACAAGA,–,"1 fold enrichment (6-mer frequency, TF over GST control)","1.06 fold enrichment (6-mer frequency, TF over GST control)",–,–,–,–
GGTAAA,"1.04 fold enrichment (6-mer frequency, TF over GST control)","1.04 fold enrichment (6-mer frequency, TF over GST control)",–,"1.07 fold enrichment (6-mer frequency, TF over GST control)","1.04 fold enrichment (6-mer frequency, TF over GST control)","1.1 fold enrichment (6-mer frequency, TF over GST control)",–
CATAAT,"1 fold enrichment (6-mer frequency, TF over GST control)","1.37 fold enrichment (6-mer frequency, TF over GST control)","1.24 fold enrichment (6-mer frequency, TF over GST control)","1.93 fold enrichment (6-mer frequency, TF over GST control)",–,–,–
TCACGG,"1.01 fold enrichment (6-mer frequency, TF over GST control)",–,–,–,"1 fold enrichment (6-mer frequency, TF over GST control)","1.13 fold enrichment (6-mer frequency, TF over GST control)","1.06 fold enrichment (6-mer frequency, TF over GST control)"
TGGGAA,"1.21 fold enrichment (6-mer frequency, TF over GST control)","1.05 fold enrichment (6-mer frequency, TF over GST control)","1.03 fold enrichment (6-mer frequency, TF over GST control)",–,"1 fold enrichment (6-mer frequency, TF over GST control)","1.15 fold enrichment (6-mer frequency, TF over GST control)",–
GCGTCT,"1.04 fold enrichment (6-mer frequency, TF over GST control)","1.01 fold enrichment (6-mer frequency, TF over GST control)","1.11 fold enrichment (6-mer frequency, TF over GST control)",–,"1.13 fold enrichment (6-mer frequency, TF over GST control)","1.08 fold enrichment (6-mer frequency, TF over GST control)",–
TGACGG,"1.02 fold enrichment (6-mer frequency, TF over GST control)",–,–,–,–,"1.06 fold enrichment (6-mer frequency, TF over GST control)","1.01 fold enrichment (6-mer frequency, TF over GST control)"
CGAATC,–,"1.38 fold enrichment (6-mer frequency, TF over GST control)","1 fold enrichment (6-mer frequency, TF over GST control)","1.12 fold enrichment (6-mer frequency, TF over GST control)",–,–,–
TGGCGA,"1.03 fold enrichment (6-mer frequency, TF over GST control)","1.03 fold enrichment (6-mer frequency, TF over GST control)","1.08 fold enrichment (6-mer frequency, TF over GST control)",–,–,–,–
GTGCAT,"1.15 fold enrichment (6-mer frequency, TF over GST control)",–,"1.28 fold enrichment (6-mer frequency, TF over GST control)",–,"1.16 fold enrichment (6-mer frequency, TF over GST control)","1.02 fold enrichment (6-mer frequency, TF over GST control)",–
AGCACA,"1.06 fold enrichment (6-mer frequency, TF over GST control)",–,"1.02 fold enrichment (6-mer frequency, TF over GST control)",–,"1.06 fold enrichment (6-mer frequency, TF over GST control)","1.05 fold enrichment (6-mer frequency, TF over GST control)",–
CGGCTG,–,–,"1.12 fold enrichment (6-mer frequency, TF over GST control)",–,–,–,–
TGTTGT,"1.1 fold enrichment (6-mer frequency, TF over GST control)",–,"1.23 fold enrichment (6-mer frequency, TF over GST control)",–,"1.05 fold enrichment (6-mer frequency, TF over GST control)","1.05 fold enrichment (6-mer frequency, TF over GST control)",–
GGGGCT,–,–,"1.01 fold enrichment (6-mer frequency, TF over GST control)","1.11 fold enrichment (6-mer frequency, TF over GST control)",–,–,–
TCGAAC,–,"2 fold enrichment (6-mer frequency, TF over GST control)",–,"1.07 fold enrichment (6-mer frequency, TF over GST control)","1.06 fold enrichment (6-mer frequency, TF over GST control)","1.04 fold enrichment (6-mer frequency, TF over GST control)",–
GCGAAA,"1.02 fold enrichment (6-mer frequency, TF over GST control)","1.26 fold enrichment (6-mer frequency, TF over GST control)",–,–,–,–,–
